From PubChem BioAssay (NCATS)
Inconclusive results are not listed. Active and inactive are the calls of the source. The call rests on the fitted dose curve; in most records, active means well fitted cell-killing curve with a large enough effect; inconclusive means small, poorly fitted or top-dose-only effect, or effect the other way; inactive means flat fitted curve, though single readings scatter.

Legend:
Assay in all cases: Primary qHTS to identify gynecologic anti-cancer compounds using libraries of approved drugs and bioactive compounds (AID 1345084); further: nearly all actives have a fitted effect of over 55% in size
[1] = test system: C33A; conditions: Gynecologic cancer cell panel viability, ATPlite luminescence, 48 h; series mostly up to 57.5 µM
Procedure, shortened: (§1)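 Luminescence from the ATPlite ATP-monitoring reagent indicates viable cell number; lower signal means cytotoxicity. Cells received compound 16 h after seeding and were exposed for 48 h across five concentrations.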

[2] = test system: CAOV3; conditions: Gynecologic cancer cell panel viability, ATPlite luminescence, 48 h; series mostly up to 57.5 µM
Procedure, shortened: as §1

[3] = test system: CASKI; conditions: Gynecologic cancer cell panel viability, ATPlite luminescence, 48 h; series mostly up to 57.5 µM
Procedure, shortened: as §1

[4] = test system: Es-2; conditions: Gynecologic cancer cell panel viability, ATPlite luminescence, 48 h; series mostly up to 57.5 µM
Procedure, shortened: as §1

[5] = test system: HeLa; conditions: Gynecologic cancer cell panel viability, ATPlite luminescence, 48 h; series mostly up to 57.5 µM
Procedure, shortened: as §1

[6] = test system: Hek293T; conditions: Gynecologic cancer cell panel viability, ATPlite luminescence, 48 h, control line for the selectivity index; series mostly up to 57.5 µM
Procedure, shortened: as §1

[7] = test system: JEG-3; conditions: Gynecologic cancer cell panel viability, ATPlite luminescence, 48 h; series mostly up to 57.5 µM
Procedure, shortened: as §1

[8] = test system: OV90; conditions: Gynecologic cancer cell panel viability, ATPlite luminescence, 48 h; series mostly up to 57.5 µM
Procedure, shortened: as §1

[9] = test system: PA-1; conditions: Gynecologic cancer cell panel viability, ATPlite luminescence, 48 h; series mostly up to 57.5 µM
Procedure, shortened: as §1

[10] = test system: Tov-21-G; conditions: Gynecologic cancer cell panel viability, ATPlite luminescence, 48 h; series mostly up to 57.5 µM
Procedure, shortened: as §1

[11] = test system: Tov112D; conditions: Gynecologic cancer cell panel viability, ATPlite luminescence, 48 h; series mostly up to 57.5 µM
Procedure, shortened: as §1
On the % scale 0 is the no-effect control and ±100 the full control effect.

CC#CC(=O)N1CCC[C@H]1c1nc(-c2ccc(C(=O)Nc3ccccn3)cc2)c2c(N)nccn12
inactive: Potency [1] | Potency [2] | Potency [3] | Potency [4] | Potency [5] | Potency [6] | Potency [7] | Potency [8] | Potency [9] | Potency [10] | Potency [11]

Cc1ccc(Cc2c(C)nc3nc(SCC(=O)NCCN4CCNCC4)nn3c2C)cc1
inactive: Potency [1] | Potency [2] | Potency [3] | Potency [4] | Potency [5] | Potency [6] | Potency [7] | Potency [8] | Potency [9] | Potency [10] | Potency [11]

Cc1cc(O)cc(O[C@@H]2O[C@H](CO)[C@@H](O)[C@H](O)[C@H]2O)c1
inactive: Potency [1] | Potency [2] | Potency [3] | Potency [4] | Potency [5] | Potency [6] | Potency [7] | Potency [8] | Potency [9] | Potency [10] | Potency [11]

C[C@@]1(O)[C@H](O)[C@@H](CO)O[C@H]1n1ccc(N)nc1=O
inactive: Potency [1] | Potency [2] | Potency [3] | Potency [4] | Potency [5] | Potency [6] | Potency [7] | Potency [8] | Potency [9] | Potency [10] | Potency [11]

C[C@@H]1O[C@@H](O[C@@H]2[C@@H](O)[C@@H](O[C@]3(CO)O[C@H](CO)[C@@H](O)[C@@H]3OC(=O)/C=C/c3ccc(O)cc3)O[C@H](CO)[C@H]2OC(=O)/C=C/c2ccc(O)cc2)[C@H](O)[C@H](O)[C@H]1O[C@@H]1O[C@@H](C)[C@H](O[C@@H]2OC[C@](O)(CO)[C@H]2O)[C@@H](O)[C@H]1O
inactive: activity change, negative = cytotoxicity [1] 8.98% [at 11.6 µM] | activity change, negative = cytotoxicity [2] 0.132% [at 11.6 µM] | activity change, negative = cytotoxicity [3] 12.2% [at 11.6 µM] | activity change, negative = cytotoxicity [4] -1.87% [at 11.6 µM] | activity change, negative = cytotoxicity [5] 10.7% [at 11.6 µM] | activity change, negative = cytotoxicity [6] -1.85% [at 11.6 µM] | activity change, negative = cytotoxicity [7] 3.39% [at 11.6 µM] | activity change, negative = cytotoxicity [8] -2.82% [at 11.6 µM] | activity change, negative = cytotoxicity [9] 32.6% [at 11.6 µM] | activity change, negative = cytotoxicity [10] 7.09% [at 11.6 µM] | activity change, negative = cytotoxicity [11] 12.6% [at 11.6 µM]

N[C@@]1(C(=O)O)CC[C@H]2[C@H](C(=O)O)[C@H]21
inactive: Potency [1] | Potency [2] | Potency [3] | Potency [4] | Potency [5] | Potency [6] | Potency [7] | Potency [8] | Potency [9] | Potency [10] | Potency [11]

CO[C@H]1O[C@@H]2O[C@]3(C)CC[C@H]4[C@H](C)CC[C@@H]([C@H]1C)[C@@]24OO3
inactive: Potency [1] | Potency [2] | Potency [3] | Potency [4] | Potency [5] | Potency [6] | Potency [7] | Potency [8] | Potency [9] | Potency [10] | Potency [11]

O=C(O)CC1CCC(c2ccc(-c3ccc4nc(C(=O)NCc5ccc(OC(F)(F)F)cc5)cn4c3)cc2)CC1 (centres undefined)
inactive: Potency [1] | Potency [2] | Potency [3] | Potency [4] | Potency [5] | Potency [6] | Potency [7] | Potency [8] | Potency [9] | Potency [10] | Potency [11]

CCCCOC(=O)NC(=O)C1c2ccccc2Oc2ccccc21
inactive: Potency [1] | Potency [2] | Potency [3] | Potency [4] | Potency [5] | Potency [6] | Potency [7] | Potency [8] | Potency [9] | Potency [10] | Potency [11]

CC(C)(C)CCN1C[C@@H]2C(CNC(=O)c3cc(Cl)cc(Cl)c3)[C@@H]2C1 (some centres undefined)
inactive: Potency [1] | Potency [2] | Potency [3] | Potency [4] | Potency [5] | Potency [6] | Potency [7] | Potency [8] | Potency [9] | Potency [10] | Potency [11]

CC(=O)OC1CC2C3(C)CCC(OC(=O)CC(=O)O)C(C)(C)C3CCC2(C)C2(C)CCC(C3(C)CCC(=O)O3)C12 (centres undefined)
inactive: Potency [1] | Potency [2] | Potency [3] | Potency [4] | Potency [5] | Potency [6] | Potency [7] | Potency [8] | Potency [9] | Potency [10] | Potency [11]

O=C(c1ccc2nccnc2c1)N1CCCCC1
inactive: Potency [1] | Potency [2] | Potency [3] | Potency [4] | Potency [5] | Potency [6] | Potency [7] | Potency [8] | Potency [9] | Potency [10] | Potency [11]

CCOc1ccc(NC(=S)N2CCC(C(O)(c3ccccc3)c3ccccc3)CC2)cc1
inactive: Potency [1] | Potency [2] | Potency [3] | Potency [4] | Potency [5] | Potency [6] | Potency [7] | Potency [8] | Potency [9] | Potency [10] | Potency [11]

C[C@@H]1O[C@@H](O[C@@H]2[C@@H](O)[C@H](O[C@H]3[C@H](O[C@H]4CC[C@@]5(C)C(CC[C@]6(C)C5CC=C5[C@@H]7CC(C)(C)CC[C@]7(C(=O)O[C@@H]7O[C@H](CO)[C@@H](O)[C@H](O)[C@H]7O[C@@H]7O[C@@H](C)[C@H](O[C@@H]8O[C@@H](C)[C@H](O)[C@@H](O)[C@H]8O)[C@@H](O)[C@H]7O)CC[C@]56C)[C@@]4(C)CO)O[C@H](C(=O)O)[C@@H](O)[C@@H]3O)O[C@H](CO)[C@H]2O)[C@H](O)[C@H](O)[C@H]1O (some centres undefined)
inactive: activity change, negative = cytotoxicity [1] 0.245% [at 6.55 µM] | activity change, negative = cytotoxicity [2] 5.38% [at 6.55 µM] | activity change, negative = cytotoxicity [3] 3.98% [at 6.55 µM] | activity change, negative = cytotoxicity [4] -0.113% [at 6.55 µM] | activity change, negative = cytotoxicity [5] 1.1% [at 6.55 µM] | activity change, negative = cytotoxicity [6] 2.2% [at 6.55 µM] | activity change, negative = cytotoxicity [7] 8.58% [at 6.55 µM] | activity change, negative = cytotoxicity [8] 6.41% [at 6.55 µM] | activity change, negative = cytotoxicity [9] 2.55% [at 6.55 µM] | activity change, negative = cytotoxicity [10] -1.58% [at 6.55 µM] | activity change, negative = cytotoxicity [11] 10.3% [at 6.55 µM]
